Experimental findings from PubChem BioAssay AID1014 (NMMLSC, 2008) are described below.

SMILES strings stand for the structures. Activity calls are given as the source filed them. Cut-off read from the data, not from the text of the source: active = inhibition of mean fluorescence above about 33%; inactive = the rest.

This experiment is described as follows: quorum sensing inhibitors in bacterial reporter, SAR follow-up, flow cytometry, SAR analogs (AID 1014).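 Note: Staphylococcus aureus RN6390 with RNAIII-GFP reporter stimulated by AIP; bacteria incubated with compound for 3 hours at 37 °C.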 The following applies: at 20 µM, stronger effect = higher value; inhibition of percent positive cells: flow cytometry fluorescence, measured here: percent reporter-positive cells. In general terms: In flow cytometry, cells or beads pass a laser one at a time.
For the molecule `Cc1c(Nc2c(C(=O)O)cc([N+](=O)[O-])cc2[N+](=O)[O-])c(=O)n(-c2ccccc2)n1C`, the inhibition of mean fluorescence was -3.7% (inactive) and the inhibition of percent positive cells is -0.4%.
On to `Cc1ccc(S(=O)(=O)c2nnn3c2nc(Nc2cc(C)cc(C)c2)c2ccccc23)cc1`, for which the inhibition of mean fluorescence is -4% (inactive) and the inhibition of percent positive cells was -1.1%.
On to `CC1CCN(C(C(=O)NC2CCCC2)c2cc3c(cc2[N+](=O)[O-])OCO3)CC1` (stereo not drawn), for which the inhibition of mean fluorescence is -5.4% (inactive) and the inhibition of percent positive cells was -1%.
In the same order, the values of `Cc1ccc(Nc2ncccc2C(=O)O)cc1` are -7.8% (inactive) and -1.3%.
